In the library only some 1.2% were active in any assay of this set; here they are far more common.
SRC3 inh – inhibits human SRC3 coactivator. Q9Y6Q9. HEK293 GAL4-SRC3 luciferase reporter, luminescence. inhibition, % at 3.6 µM. hit rate 0.17% among 360,000;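 active means inhibition above a per-campaign cutoff, the mean of all compounds plus 3 SD, cut at about 60% in these data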;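 further: 0% = DMSO-treated cells and 100% = gossypol-treated cells at 36 µM; higher means less SRC3-driven luciferase light from the GAL4 reporter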
NCOA2 inhibitor – inhibits human steroid receptor coactivator 2; Q15596; HEK293 GAL4-SRC2 luciferase reporter, luminescence; inhibition, % at 9 µM; hit rate 0.17% among 370,000; AID 651957;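 active means inhibition above the mean inhibition of all tested compounds plus 3 SD, set per campaign, cut at about 52% in these data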;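 further: 0% = DMSO treated cells and 100% = cells given Gossypol at 36 µM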
LMP1 NFkB inh – reduces LMP1-driven NF-kappaB luciferase signal; inhibition, % at 12.5 µM; AID 504558; hit rate 0.69% among 350,000; LMP1-induced NF-kappaB luciferase reporter cells, luminescence; in the data active means inhibition above about 41%;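 further: 0% = neutral control wells and 100% = reference inhibitor control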
Shn3 3UTR inh – Schnurri-3 reporter inhibition in Clone20 osteoblasts | Clone20 osteoblast Shn3 3'UTR firefly luciferase, 24 h | hit rate 0.52% among 360,000 | inhibition, % at 12.5 µM;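 active means mean inhibition of at least 75% with every replicate also reaching 75%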;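 further: 0% = median of neutral control wells and 100% = pilot-screen positive control compound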
SRC1 inh – human NCOA1 inhibition | inhibition, % at 3.6 µM | AID 588354 | HEK293 GAL4-SRC1 luciferase reporter, luminescence | Q15788 | hit rate 0.12% among 360,000;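 active means inhibition above the campaign mean plus 3 SD, with each screening campaign given its own cutoff, cut at about 60% in these data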;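 further: 0% = DMSO treated cells and 100% = gossypol at 36 µM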
LRH-1 inv ag – inverse agonists of human LRH-1 (NR5A2); hit rate 0.13% among 360,000; HEK293T StAR-luciferase reporter, LRH-1 transfected, 24 h; AID 602396; inhibition, % at 3.6 µM;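 active means inhibition above the mean inhibition of all tested compounds plus 3 SD, cut at about 73% in these data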;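 further: 0% = DMSO wells and 100% = reporter-only cells lacking LRH-1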
* hit, by the source's call; i = inactive; ? = inconclusive; nt = no result given.

SMILES | SRC3 inh | NCOA2 inhibitor | LMP1 NFkB inh | Shn3 3UTR inh | SRC1 inh | LRH-1 inv ag
CCCCN(C)c1c2c(nc3ncnn13)CCCC2 | nt | 15 | nt | nt | nt | nt
CC(=O)C1=C(c2ccc(Br)cc2)C(=O)c2ccccc2C1=O | 92* | 70* | 92* | 97* | 91* | 85*
Oc1ccc(N=Cc2ccc(-c3cccs3)s2)cc1 | 8 | -3 | 82* | 10 | 0 | 20
Nn1c(SCC(=O)Nc2ccc(OCc3ccccc3)cc2)nnc1-c1cc(-c2ccccc2)n[nH]1 | nt | 7 | nt | nt | nt | nt
OC[C@H]1O[C@@H](n2cnc3c(Nc4ccccc4)ncnc32)[C@H](O)[C@@H]1O | -48 | -67 | 7 | -27 | -135 | -66
O=C(NCCc1ccccc1F)c1ccc2c(c1)OCCO2 | 74* | 90* | 85* | ? | 76* | 64
CN(C)c1ccc(C=c2c3ccccc3n3c2c2ccccc2[n+]3C)cc1 | 34 | 1 | -5 | 93* | 13 | 73*
OC[C@H]1O[C@@H](Oc2ccc(O)cc2)[C@H](O)[C@@H](O)[C@@H]1O | 40 | -39 | 32 | 88* | -10 | 20
O=C(CSc1nnc(-c2cccs2)o1)c1cccc([N+](=O)[O-])c1 | nt | 1 | nt | nt | nt | nt
COC(=O)[C@@]1(C)[C@H]2C(=O)N(Cc3ccccc3)C(=O)[C@H]2[C@H]2CN=C(SCc3ccc(Cl)cc3)N21 | -1 | -26 | 70* | -3 | 11 | -7
C=CC[n+]1c(-c2ccc(OC)cc2)csc1NNC(=O)Nc1ccccc1 | -56 | -39 | 3 | 22 | -60 | -29
O=c1[nH]c(NC2CCN(S(=O)(=O)c3ccccc3C(F)(F)F)CC2)nc2c1CCCC2 | 5 | 6 | 53* | 30 | 4 | -5
O=S(=O)(C/C(=C/CO)S(=O)(=O)c1ccccc1)c1ccccc1 | -39 | 72* | 93* | 94* | -99 | -59
COc1ccc(-n2c(COc3ccc(C)cc3)nnc2SCC(=O)c2ccc(-c3ccccc3)cc2)cc1 | nt | 6 | nt | nt | nt | nt
CC(C)c1nnc(NC(=O)CCS(=O)(=O)c2nc(-c3cccs3)cc(C(F)(F)F)n2)s1 | -24 | -6 | -5 | 99* | -7 | -24
C=CCN1C(C(=O)OC)CN(Cc2cn(Cc3ccc(F)cc3)nn2)CCS1(=O)=O (stereo unspecified) | nt | 15 | nt | nt | nt | nt
Cn1nc(C(C)(C)C)cc1C(=O)NCc1ccc2c(c1)OCO2 | 15 | 15 | 37 | 90* | 7 | 42
O=C(CSc1nnc(-c2ccccc2)n1-c1ccc(Cl)cc1)Nc1cccc2ccccc12 | nt | 2 | nt | nt | nt | nt
COC(=O)C1CN(Cc2ccc(C)cc2)CCS(=O)(=O)N1Cc1cn(Cc2ccccc2)nn1 (stereo unspecified) | nt | 11 | nt | nt | nt | nt
Cc1ccnc(NC(=O)c2sc3ccccc3c2Cl)c1 | -85 | -53 | 61* | 9 | -99 | -155
C/C(=N\NC(=O)c1cc(Br)ccc1O)c1ccccn1 | -5 | 19 | 4 | 51 | -9 | -31
O=[N+]([O-])c1ccc(O)c(/C=N/Nc2ncnc3c2cnn3-c2ccccc2)c1 | 14 | -35 | 47* | 92* | 0 | 2
Oc1ccccc1C=NN=Cc1c(O)ccc2ccccc12 | -82 | -6 | 93* | -22 | -68 | 4
N#Cc1c(F)cccc1NCc1cccnc1 | -10 | -12 | -17 | -2 | -24 | 0
CC(C(=O)NCc1ccc(Cl)cc1)n1cccc1C(=O)c1ccccc1 (stereo unspecified) | 1 | 31 | 74* | -15 | 8 | 5
SMILES | SRC3 inh | NCOA2 inhibitor | LMP1 NFkB inh | Shn3 3UTR inh | SRC1 inh | LRH-1 inv ag
O=C(NCC(=O)N(c1ccc(F)cc1)C(C(=O)NC1CCCCC1)c1cccnc1)c1ccco1 (stereo unspecified) | 15 | -23 | 1 | 4 | 16 | -3
O=C(N/N=C/c1sc(N2CCOCC2)nc1-c1ccccc1)c1ccccc1O | -2 | -28 | 10 | 30 | -4 | -20
CCCCC[n+]1cccc2c3ccccc3ccc21 | 57 | -29 | 2 | 81 | 51 | 78*
Cc1[nH]c2ccccc2c1CC(=O)Nc1ccc(Nc2cccnc2)c(-c2ccc(Oc3ccccc3)cc2)c1 | nt | 7 | nt | nt | nt | nt
O=C1c2cccc3cc([N+](=O)[O-])cc(c23)C(=O)N1CCN1CCCC1 | -52 | i | 74* | 94* | 59 | 76*
COc1cc(C=NN=c2sc3ccccc3n2C)ccc1OCCO | nt | -58 | nt | nt | nt | nt
CC(=O)Nc1ccc(NC(=O)c2ccc(-c3ccnn3C)c3ccoc23)cc1 | -10 | 53* | nt | 19 | -1 | 9
COc1cccc(OCCn2cc(C(C)=O)c3ccccc32)c1 | 26 | 25 | 10 | 87* | 26 | 14
Cc1ccc(NC(=O)C2CCN(S(=O)(=O)c3ccc4c(c3)NC(=O)C(C)S4)CC2)cc1Cl (stereo unspecified) | 21 | 18 | 40* | 89* | 13 | 1
Cc1nnc(SCC(=O)Nc2cc(C(C)(C)C)nn2-c2ccccc2)s1 | 6 | -2 | -3 | 3 | -9 | -10
Cc1oc(C(C)(C)C)cc1C(=O)NCc1ccc2c(c1)OCO2 | 11 | -4 | 0 | 22 | -3 | -8
CC(C)CCN(C)C1CCN(C(=O)Nc2ccc3c(c2)OCO3)CC1 | nt | -9 | nt | nt | nt | nt
CCCC(=O)Nc1cccc(S(=O)(=O)N(C)c2ccccc2)c1 | 0 | 19 | 5 | 22 | 3 | -3
COc1ccccc1CCn1cnc(-c2cccc(F)c2)c1C(C)C | nt | 29 | nt | nt | nt | nt
CCN(CC)C(=O)CC[C@H]1CC[C@]2(CCCN(C(=O)C(C)(C)C)C2)O1 | nt | -22 | nt | nt | nt | nt
COC(=O)C1CN(C2CCCC2)CCS(=O)(=O)N1Cc1ccc(Cl)cc1 (stereo unspecified) | nt | 10 | nt | nt | nt | nt
Cn1nnnc1Sc1ncnc2scc(-c3ccc([N+](=O)[O-])cc3)c12 | 19 | 2 | 74* | 81 | -14 | 27
COc1ccccc1CNC(=O)C(C)n1cccc1C(=O)c1ccccc1 (stereo unspecified) | 11 | 9 | -6 | -10 | -10 | -14
O=C(O)c1cc(/C=C/c2ccc(N3CCOCC3)cc2)nc2ccccc12 | -49 | -9 | 59* | -27 | -61 | -101
CC1CCN(Cc2c(C(=O)N/N=C/c3cc(Cl)ccc3O)nnn2-c2nonc2N)CC1 | 57 | -39 | 35 | 90* | 40 | 8
COC(=O)C1CN(CCc2ccccc2)CCS(=O)(=O)N1Cc1ccc(C)cc1 (stereo unspecified) | nt | 7 | nt | nt | nt | nt
COC(=O)C1CCN(C(=O)CCn2nnc(-c3cccs3)n2)CC1 | nt | 8 | nt | nt | nt | nt

Assay outcomes deposited in PubChem by several laboratories.
